Screening results from PubChem BioAssay.
The entries come from a sample that favours hits as a whole.
Pf Dd2 growth = Plasmodium falciparum Dd2 growth inhibition; hit rate 4.3% among 120,000; AID 1347417; P. falciparum Dd2 growth, SYBR Green, 72 h; Potency, µM (series often up to 28.9 µM), actives largely listed as inhibitors; active = well fitted inhibition curve with a large enough effect; note: nearly all actives have a fitted effect of over 65% in size
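Readout: SYBR Green fluorescence, 485 nm excitation, 535 nm emission, after ~16 h lysis at 37C. Before that, Dd2-infected red cells (2.5% hematocrit) grew 72 h with compound, 29 uM top final concentration.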
A number is an active result; – = inactive; [ ] = another dose, or the depositor's remark.

SMILES	Pf Dd2 growth
COc1ccc(C(=O)N2CCc3ccc(C(=O)NCc4ccccc4C)cc32)cc1	–
O=C(C1CCCC1)N1CC2(CCN(C3COC3)CC2)Cc2ccccc21	–
COc1ccc(C(=O)N2CCC3(CC2)NC(=O)N(c2cccc(F)c2)N3)cc1F	–
COc1ccc(N(C)C(=O)c2cc3c(s2)-c2ccccc2OC3)cc1	–
CCCCS(=O)(=O)c1oc(-c2ccc(F)cc2)nc1S(=O)(=O)c1ccc(C)cc1	–
Cc1ccc(NC(=O)CN2C(=O)CCc3cc(S(=O)(=O)N4CCOCC4)ccc32)c(C)c1	–
O=C1Nc2ccccc2CN(C/C=C/c2ccccc2)C12CCNC2 (stereo not given)	11µM
O=C(Cn1nc(Cc2cccnc2)c2ccccc2c1=O)N1CCN(c2ccc(F)cc2)CC1	–
Cc1ccc(-c2nc3c4ccccc4n(Cc4cccc(Cl)c4)c(=O)n3n2)cc1	–
COCc1c(C(=O)N[C@@H]2CN(Cc3ccccn3)C[C@H]2CN(C)C)noc1C	–
O=C1CC2(CCN(CC3CCCCC3)CC2)Oc2ccccc2N1c1ccccc1	–
COc1ccc2c(CNCCc3cccs3)c(C(=O)O)n(Cc3ccccc3)c2c1	–
N#Cc1ccccc1CN1CCCCCCNC(=O)[C@@H]2CCC[C@@H]21	2.8µM
Cc1noc(C)c1C(=O)N1CCCn2ccnc2C1c1cnn(C)c1 (stereo not given)	–
O=[S+]([O-])(NCC1CN(Cc2ccncc2Cl)CC12CN(c1ccccc1)C2)c1ccccc1 (stereo not given)	–
CCc1ccccc1Nc1ncnc2c1nc1n2CCCC1	–
Cc1ccccc1NC(=O)NCC1CCOCC1	–
COc1ccc(-c2cn3c(n2)sc2cc(C(=O)Nc4cccc(OC)c4)ccc23)cc1	–
C#C[C@H]1CN2CC[C@H]1C[C@@H]2CNC(=O)Nc1cccc(SC)c1	–
COc1ccc(CC(=O)N2CCc3nc(C)nc(-c4ccc(Cl)cc4)c3CC2)cc1	–
CCOC(=O)Cc1csc(NC(=O)CC[C@H]2NC(=O)c3ccccc3NC2=O)n1	–
c1cnc(Oc2cccc(CN(Cc3ccsc3)CC3CCCO3)c2)nc1 (stereo not given)	–
N#Cc1cccc(CN2CCCCCNC(=O)[C@@H]3CCC[C@@H]32)c1	–
COc1cccc(CN2CCC3(C2)NC(=O)c2ccccc2O3)c1 (stereo not given)	12.6µM
CC(C)C[C@@H]1N[C@H](C(=O)N2CCOCC2)Cc2cn(CC3CC3)c3cccc1c23	–
SMILES	Pf Dd2 growth
CN1CCC(C(=O)N2C3CCC2CN(Cc2cccnc2)C3)CC1	–
N#C/C(=C\c1ccc(-c2ccc(C(=O)O)cc2)o1)c1nc2ccccc2[nH]1	–
COc1ccc(-c2ccnc3nc(CCc4ccc(OC)c(OC)c4)nn23)cc1	–
O=C(C1CCCC1)N1CC2(CCN(Cc3cccnc3)C2)Cc2ccccc21 (stereo not given)	6.31µM
CN(Cc1ccccc1)Cc1cn(C[C@H]2CC3CCN2C[C@@H]3C(=O)NCc2ccccc2)nn1 (stereo not given in full)	–
O=C(CSc1nc2ccccc2nc1Cc1ccc(Cl)cc1)NCCc1ccccc1	–
Cc1ccc(C(=O)N2CCN(c3cc(C(F)(F)F)ncn3)CC2)cc1	–
CCOC(=O)CCNC(=O)N1CCN(S(=O)(=O)c2ccc3c(ccn3C)c2)CC1	–
CC(C)NC[C@H]1O[C@H](Cc2cc(CN(C)Cc3ccccc3)on2)CC[C@@H]1O	11µM
O=C1NC2(CCCN(Cc3ccccn3)C2)COc2ccccc21 (stereo not given)	0.631µM
CCOc1ccccc1CN1CCCCCCNC(=O)[C@@H]2CCC[C@@H]21	2.8µM
COC(=O)c1ccc(CN2C(=O)[C@@H]3C[C@@H](O)CN3C3(CN(Cc4ccc(C(F)(F)F)cc4)C3)C2=O)cc1	–
Cc1cccc(N2CCN(S(=O)(=O)c3cc(Br)cc4c3N(C(=O)C3CC3)CC4)CC2C)c1 (stereo not given)	11µM
Cn1nc(C(=O)N2CCN(c3ccc(Cl)cc3)CC2)c2c1-c1ccccc1SC2	–
O=C1NC2(CCCN(Cc3ccc(F)cc3)C2)COc2ccccc21 (stereo not given)	–
CCN(CC)CCCNC(=O)CSc1nc2nc(C)c(Cc3c(F)cccc3Cl)c(C)n2n1	–
CC1(C)[C@H]2CC[C@@H](CN[S+](=O)([O-])c3ccccc3)[C@@H]1C2	11µM
CCCNC(=O)N[C@@H]1C[C@H](Cn2cc(-c3cccnc3)nn2)[C@@H](O)[C@H]1O	–
CCc1cccc(NC(=O)N(C)CC2CCOC2)c1 (stereo not given)	–[5.79 µM]
CCC(=O)N1CCc2cc(Br)cc(S(=O)(=O)NCCc3cccc(C)c3)c21	–
CN(C)C[C@H]1O[C@H](Cc2cc(CN(C)Cc3ccccc3)on2)CC[C@@H]1O	–
Cc1ccc(C)c(NC(=O)N2CCCC(c3noc(COc4ccccc4)n3)C2)c1 (stereo not given)	5.01µM
Cc1cc(Cl)ccc1NS(=O)(=O)c1ccc2c(c1)CCN2S(C)(=O)=O	–
CC(NC(=O)c1cccc(C#N)c1)C(=O)N1CCN(c2ccccn2)CC1 (stereo not given)	–
COc1ccc(CN2C(=O)COC[C@H]2C(=O)NCc2ccc(F)cc2F)cc1	–
SMILES	Pf Dd2 growth
CC(=O)Nc1cccc(C(=O)Nc2cccc(-c3nnc4n3CCCC4)c2)c1	–
O=C1CCN(Cc2ccncc2)CCCC(CO)CCN1 (stereo not given)	–
COc1ccc(NC(=O)CCC2CCCN(C(=O)c3ncoc3C)C2)c(C)c1 (stereo not given)	–
CCC(=O)N1CCc2cc(Br)cc(S(=O)(=O)N3CCCC(C(=O)Nc4ccc(OC)cc4OC)C3)c21 (stereo not given)	–
O=C(Nc1ccc(F)cc1)c1cccc(N2CCCS2(=O)=O)c1	–
CC(=O)Nc1ccc(CN2CCCC23Cc2ccccc2CNC3=O)cc1 (stereo not given)	–
CCOc1ccc(NC(=O)CSc2nc3c([nH]c4ccccc43)c(=O)n2-c2cc(C)cc(C)c2)cc1	–
COc1ccc(C2CC(=O)c3cc(-c4nc(-c5cccc([N+](=O)[O-])c5)cs4)c(=O)n(-c4ccc(F)cc4)c3C2)cc1 (stereo not given)	–
CCCN1C(=O)NC(CC(=O)NCc2c(C)ncc3c2CCNC3)C1=O (stereo not given)	–
COc1cc2c(cc1OCc1ccccc1)N(C(=O)c1ccc3[nH]ccc3c1)CC21CCN(C)CC1	–
C[C@H]1[C@@H]2[C@H]3OC(=O)[C@@H](C)[C@@H]3CC[C@@]2(C)CC[C@@H]1NC(=O)C1CCCCC1	–
Cc1ccc(S(=O)(=O)NC[C@H]2C[C@@H]3CCN2C[C@@H]3c2cc(-c3ccccc3Br)nc(C)n2)cc1	–
O=C(O)CCC(=O)N1Cc2ccccc2CC2(CCCN2Cc2ccccc2)C1 (stereo not given)	–
COCc1cc(C[C@@H]2CC[C@H](O)[C@@H](CNCc3ccccc3O)O2)no1	–
COc1cc(-c2onc(C)c2C(=O)NCCc2ccc(F)cc2)cc(OC)c1OC	–
O=C(Nc1ccc2c(c1)OCCO2)N1CCC(N2CC3CC(C2)[C@H]2CCCC(=O)N2C3)CC1 (stereo not given in full)	–
Cc1ccc(CNC(=O)N2CCC(Cn3c(C)cnc3C3CCOCC3)CC2)cc1	–
COC(=O)c1ccccc1NC(=O)CSc1nc(-c2ccccc2)cc(C(F)(F)F)n1	2.82µM
CCCSc1oc(-c2cccs2)nc1S(=O)(=O)c1ccc(C)cc1	–
CCOc1ccc(-n2c(SCC(=O)Nc3ccc4c(c3)OCCO4)nc3c([nH]c4ccccc43)c2=O)cc1	–
